# Experimental data published in the supplement of paper PMC10849652.
# Targets with a hit are over-represented here; the source holds about 8,800 in all. About 0.5% of all pairs of compound and target were hits. Values without a mark were called inactive.
# Experiments:
# Experiment in all cases: log2 fold change, soluble protein after heating vs DMSO (PISA); higher = thermal stabilisation; K562 lysate, 10 uM; active = over 0.2 and 3.5 SD of the protein, either way, in both replicates (recomputed)
# erlotinib = compound: C#Cc1cccc(Nc2ncnc3cc(OCCOC)c(OCCOC)cc23)c1 [erlotinib]
# How it was run: (§1)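 Following dounce homogenisation of K562 pellets in PBS pH 7.4 with 1 mM MgCl2, crude extract at 1 mg/mL protein was incubated for 30 min with 10 μM compound. Aliquots were then heated for 3 min over 48°C-58°C and pooled, NP-40 was added to 0.5% at 4°C, and soluble protein was recovered as the supernatant at 21,000xg for 90 min. Channel-sum-equalised TMTpro 16plex LC-MS/MS quantified this protein. Each value, from duplicates, is a log-two fold change in thermal stability relative to solvent controls.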
# [1] = compound: C/C(=N\NC(=O)C1=CC(=CC=C1)S(=O)(=O)N2CCOCC2)/C3=C(C=CC(=C3)Cl)O
# How it was run: as §1
# [2] = compound: C1=CC(=CC=C1C2=NC3=C(N2)C=C(C=C3)C(=O)N)OC4=CC=C(C=C4)Cl
# How it was run: as §1
# [3] = compound: C1=CC2=C(C=CC(=C2)/C=C\3/C(=O)NC(=NCC4=CC=CS4)S3)N=C1
# How it was run: as §1
# [4] = compound: C1=CC2=NC=CN=C2C=C1/C=C/3\C(=O)NC(=O)S3
# How it was run: as §1
# [5] = compound: C1=CC=C(C=C1)C2=NC(=C(N2)C3=CC=NC=C3)C4=CC(=C(C=C4)Cl)O
# How it was run: as §1
# [6] = compound: C1=CC=C2C(=C1)C3=NNC4=CC=CC(=C43)C2=O
# How it was run: as §1
# [7] = compound: C1CCN(C1)C(=O)NC2=CC=CC(=C2)NC3=NC=C(C(=N3)NCCC4=CN=CN4)Br
# How it was run: as §1
# [8] = compound: C1CN(CCC1(CC2=CC=C(C=C2)Cl)N)C3=NC=NC4=C3C=CN4
# How it was run: as §1
# IRAK-1-4 Inhibitor I = compound: C1COCCN1CCN2C3=CC=CC=C3N=C2NC(=O)C4=CC(=CC=C4)[N+](=O)[O-] [IRAK-1-4 Inhibitor I]
# How it was run: as §1
# ibrutinib = compound: C=CC(=O)N1CCC[C@@H](n2nc(-c3ccc(Oc4ccccc4)cc3)c3c(N)ncnc32)C1 [ibrutinib]
# How it was run: as §1
# [9] = compound: CC(=O)c1cnc2ccc(-c3cc(Cl)c(O)c(Cl)c3)nc2c1N[C@H]1CC[C@H](CN(C)C)CC1
# How it was run: as §1
# ralimetinib = compound: CC(C)(C)Cn1c(N)nc2ccc(-c3[nH]c(C(C)(C)C)nc3-c3ccc(F)cc3)nc21 [ralimetinib]
# How it was run: as §1
# [10] = compound: CC(C)(O)CC(=O)NCCn1ccc2ncnc(Nc3ccc(Oc4cccc(C(F)(F)F)c4)c(Cl)c3)c21
# How it was run: as §1
# [11] = compound: CC(C)C1=C2N=C(C=C(N2N=C1)NCC3=CC=CC=C3)NCCCCCCN
# How it was run: as §1
# [12] = compound: CC1=C(C2=C(C=C1)C(=O)C3=CC=CC=C3N2CCCN)C
# How it was run: as §1
# [13] = compound: CC1=C(C=C(C=C1)NC(=O)C2=CC(=CC=C2)C(C)(C)C#N)NC3=CC4=C(C=C3)N=CN(C4=O)C
# How it was run: as §1
# [14] = compound: CC1=C(C=C(C=C1)NC(=O)C2=CC(=CC=C2)N(C)C)NC(=O)C3=CC=C(C=C3)O
# How it was run: as §1
# [15] = compound: CC1=CC=C(C=C1)SC2=C3C=C(SC3=CN=C2)C(=O)N
# How it was run: as §1
# [16] = compound: CC1=C(C(CC(=O)N1)C2=CC=C(C=C2)C(F)(F)F)C(=O)NC3=C(C=C4C(=C3)C=NN4)F
# How it was run: as §1
# Chain of UniProt Q00535 (Q00535 whole entry, looked up): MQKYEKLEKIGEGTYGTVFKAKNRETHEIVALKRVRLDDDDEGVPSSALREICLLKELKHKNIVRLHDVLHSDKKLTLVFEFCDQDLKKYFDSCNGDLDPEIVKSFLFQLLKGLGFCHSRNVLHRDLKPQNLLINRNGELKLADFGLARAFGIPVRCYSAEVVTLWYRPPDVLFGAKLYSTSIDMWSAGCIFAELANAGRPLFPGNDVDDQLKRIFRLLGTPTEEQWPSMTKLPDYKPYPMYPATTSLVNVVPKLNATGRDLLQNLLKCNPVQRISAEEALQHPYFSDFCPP
# Chain of UniProt A8MTT3 (A8MTT3 whole entry, looked up): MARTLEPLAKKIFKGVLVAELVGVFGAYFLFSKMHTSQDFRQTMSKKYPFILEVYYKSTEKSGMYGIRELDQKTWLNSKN
# Chain of UniProt Q8WYN0 (Q8WYN0 whole entry, looked up): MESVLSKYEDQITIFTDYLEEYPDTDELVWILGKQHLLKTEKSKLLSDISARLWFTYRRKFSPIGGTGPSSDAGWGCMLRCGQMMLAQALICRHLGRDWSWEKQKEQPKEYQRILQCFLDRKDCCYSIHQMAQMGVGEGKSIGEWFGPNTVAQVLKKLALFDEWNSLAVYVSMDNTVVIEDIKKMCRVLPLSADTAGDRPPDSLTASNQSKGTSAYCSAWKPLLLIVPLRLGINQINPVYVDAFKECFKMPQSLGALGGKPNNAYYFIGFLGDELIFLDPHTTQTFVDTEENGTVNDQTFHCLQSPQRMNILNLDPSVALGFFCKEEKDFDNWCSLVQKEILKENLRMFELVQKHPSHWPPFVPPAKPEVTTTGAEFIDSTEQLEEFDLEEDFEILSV
# Chain of UniProt Q96B23 (Q96B23 whole entry, looked up): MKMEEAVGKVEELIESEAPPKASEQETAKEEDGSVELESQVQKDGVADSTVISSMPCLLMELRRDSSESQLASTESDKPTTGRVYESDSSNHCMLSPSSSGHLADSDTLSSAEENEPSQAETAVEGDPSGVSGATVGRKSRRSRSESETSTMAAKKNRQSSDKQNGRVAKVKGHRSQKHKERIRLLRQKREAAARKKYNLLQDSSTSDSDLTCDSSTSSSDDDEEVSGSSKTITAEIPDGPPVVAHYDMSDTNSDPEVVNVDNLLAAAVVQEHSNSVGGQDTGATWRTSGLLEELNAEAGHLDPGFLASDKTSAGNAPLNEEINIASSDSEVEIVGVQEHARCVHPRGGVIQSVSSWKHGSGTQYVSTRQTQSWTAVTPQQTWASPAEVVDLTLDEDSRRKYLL
# Chain of UniProt P49336 (P49336 whole entry, looked up): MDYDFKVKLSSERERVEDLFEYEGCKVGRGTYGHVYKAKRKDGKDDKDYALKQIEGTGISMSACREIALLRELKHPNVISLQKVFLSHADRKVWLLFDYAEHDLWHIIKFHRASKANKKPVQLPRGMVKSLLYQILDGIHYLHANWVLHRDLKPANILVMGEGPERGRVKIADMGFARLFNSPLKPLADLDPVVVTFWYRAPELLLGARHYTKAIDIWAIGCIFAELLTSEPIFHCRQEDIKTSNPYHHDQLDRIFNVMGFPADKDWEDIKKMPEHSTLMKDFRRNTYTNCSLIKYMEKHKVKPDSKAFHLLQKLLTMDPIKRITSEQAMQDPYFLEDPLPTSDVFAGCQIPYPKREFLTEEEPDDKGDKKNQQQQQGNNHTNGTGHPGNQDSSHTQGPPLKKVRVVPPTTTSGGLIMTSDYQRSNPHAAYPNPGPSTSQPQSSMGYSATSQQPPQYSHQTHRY
# Chain of UniProt Q9ULG6 (Q9ULG6 whole entry, looked up): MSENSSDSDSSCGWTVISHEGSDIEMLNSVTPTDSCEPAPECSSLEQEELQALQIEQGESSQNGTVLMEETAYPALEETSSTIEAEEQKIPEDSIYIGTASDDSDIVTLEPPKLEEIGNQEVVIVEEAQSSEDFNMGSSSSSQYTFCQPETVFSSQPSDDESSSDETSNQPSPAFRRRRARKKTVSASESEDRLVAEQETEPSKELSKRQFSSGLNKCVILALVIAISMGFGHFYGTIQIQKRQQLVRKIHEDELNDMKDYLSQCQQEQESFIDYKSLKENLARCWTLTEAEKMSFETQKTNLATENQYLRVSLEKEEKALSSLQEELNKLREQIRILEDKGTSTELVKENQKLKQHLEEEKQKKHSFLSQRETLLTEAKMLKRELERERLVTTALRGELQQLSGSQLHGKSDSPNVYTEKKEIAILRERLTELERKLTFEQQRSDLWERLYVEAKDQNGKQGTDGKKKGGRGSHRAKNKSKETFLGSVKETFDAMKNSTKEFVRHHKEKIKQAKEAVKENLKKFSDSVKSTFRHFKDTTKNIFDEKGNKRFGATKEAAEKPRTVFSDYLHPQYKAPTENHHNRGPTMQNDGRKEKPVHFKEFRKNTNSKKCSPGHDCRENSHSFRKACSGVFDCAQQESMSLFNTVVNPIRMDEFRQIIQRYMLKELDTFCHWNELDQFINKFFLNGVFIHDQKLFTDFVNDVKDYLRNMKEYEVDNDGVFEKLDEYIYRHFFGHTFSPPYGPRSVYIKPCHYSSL
# Chain of UniProt P46527 (P46527 whole entry, looked up): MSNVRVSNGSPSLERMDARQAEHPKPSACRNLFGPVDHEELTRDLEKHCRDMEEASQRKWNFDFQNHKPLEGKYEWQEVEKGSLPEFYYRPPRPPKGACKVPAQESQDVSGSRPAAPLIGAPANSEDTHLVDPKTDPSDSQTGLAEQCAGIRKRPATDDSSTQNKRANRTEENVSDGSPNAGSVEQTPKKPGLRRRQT
# Chain of UniProt Q5H9F3 (Q5H9F3 whole entry, looked up): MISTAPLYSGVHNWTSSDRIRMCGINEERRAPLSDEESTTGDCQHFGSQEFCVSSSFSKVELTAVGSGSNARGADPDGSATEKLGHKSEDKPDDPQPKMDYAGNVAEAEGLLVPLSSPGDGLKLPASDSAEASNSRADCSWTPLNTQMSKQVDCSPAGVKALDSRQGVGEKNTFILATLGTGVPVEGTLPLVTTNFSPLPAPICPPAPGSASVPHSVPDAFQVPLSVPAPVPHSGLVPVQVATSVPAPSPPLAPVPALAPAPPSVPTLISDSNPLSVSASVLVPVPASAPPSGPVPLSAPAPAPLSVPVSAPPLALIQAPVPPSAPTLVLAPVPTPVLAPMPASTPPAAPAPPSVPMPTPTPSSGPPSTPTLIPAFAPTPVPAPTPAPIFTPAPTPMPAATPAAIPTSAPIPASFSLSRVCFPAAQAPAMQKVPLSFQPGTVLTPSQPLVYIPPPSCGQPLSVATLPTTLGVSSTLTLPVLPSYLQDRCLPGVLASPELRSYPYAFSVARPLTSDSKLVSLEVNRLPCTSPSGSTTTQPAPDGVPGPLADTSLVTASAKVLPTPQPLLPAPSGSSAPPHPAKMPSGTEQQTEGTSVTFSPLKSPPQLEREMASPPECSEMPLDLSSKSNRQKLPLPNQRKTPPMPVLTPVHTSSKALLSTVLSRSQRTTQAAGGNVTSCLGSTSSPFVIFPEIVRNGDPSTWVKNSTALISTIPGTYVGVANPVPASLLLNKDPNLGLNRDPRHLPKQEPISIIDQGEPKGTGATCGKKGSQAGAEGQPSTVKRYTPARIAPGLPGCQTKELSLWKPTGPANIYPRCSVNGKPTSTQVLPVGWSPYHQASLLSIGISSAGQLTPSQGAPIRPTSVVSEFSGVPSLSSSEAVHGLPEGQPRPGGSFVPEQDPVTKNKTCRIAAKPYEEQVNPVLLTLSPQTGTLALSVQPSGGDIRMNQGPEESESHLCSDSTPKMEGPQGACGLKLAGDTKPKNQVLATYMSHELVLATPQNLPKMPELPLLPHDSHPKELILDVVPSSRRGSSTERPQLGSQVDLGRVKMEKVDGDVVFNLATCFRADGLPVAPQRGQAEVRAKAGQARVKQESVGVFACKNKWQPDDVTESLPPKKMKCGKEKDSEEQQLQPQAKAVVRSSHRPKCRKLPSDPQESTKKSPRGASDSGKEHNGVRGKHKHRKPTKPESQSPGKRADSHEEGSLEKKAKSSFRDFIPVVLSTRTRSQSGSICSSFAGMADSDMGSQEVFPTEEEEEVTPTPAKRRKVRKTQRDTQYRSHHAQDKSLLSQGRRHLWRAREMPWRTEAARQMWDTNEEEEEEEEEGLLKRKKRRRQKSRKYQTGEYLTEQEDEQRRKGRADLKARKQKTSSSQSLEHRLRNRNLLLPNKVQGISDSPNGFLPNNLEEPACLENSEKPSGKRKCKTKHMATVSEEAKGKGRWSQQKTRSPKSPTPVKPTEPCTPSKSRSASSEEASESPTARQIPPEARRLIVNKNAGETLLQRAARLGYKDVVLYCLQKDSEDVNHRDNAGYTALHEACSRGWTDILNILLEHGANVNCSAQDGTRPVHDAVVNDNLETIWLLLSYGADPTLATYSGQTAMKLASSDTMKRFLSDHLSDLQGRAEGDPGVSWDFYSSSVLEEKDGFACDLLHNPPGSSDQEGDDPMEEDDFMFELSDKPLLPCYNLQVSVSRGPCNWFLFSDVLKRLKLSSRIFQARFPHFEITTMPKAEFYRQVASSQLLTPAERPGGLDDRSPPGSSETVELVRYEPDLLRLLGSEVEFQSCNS
# Chain of UniProt P33681 (P33681 whole entry, looked up): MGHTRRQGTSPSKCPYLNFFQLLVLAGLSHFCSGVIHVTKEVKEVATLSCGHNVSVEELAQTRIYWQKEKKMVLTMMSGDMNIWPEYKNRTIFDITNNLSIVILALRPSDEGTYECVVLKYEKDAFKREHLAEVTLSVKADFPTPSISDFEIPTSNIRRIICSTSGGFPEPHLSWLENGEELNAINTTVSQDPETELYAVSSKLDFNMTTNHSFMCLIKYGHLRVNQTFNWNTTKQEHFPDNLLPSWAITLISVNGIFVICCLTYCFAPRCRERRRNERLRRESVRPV
# Chain of UniProt Q53HL2 (Q53HL2 whole entry, looked up): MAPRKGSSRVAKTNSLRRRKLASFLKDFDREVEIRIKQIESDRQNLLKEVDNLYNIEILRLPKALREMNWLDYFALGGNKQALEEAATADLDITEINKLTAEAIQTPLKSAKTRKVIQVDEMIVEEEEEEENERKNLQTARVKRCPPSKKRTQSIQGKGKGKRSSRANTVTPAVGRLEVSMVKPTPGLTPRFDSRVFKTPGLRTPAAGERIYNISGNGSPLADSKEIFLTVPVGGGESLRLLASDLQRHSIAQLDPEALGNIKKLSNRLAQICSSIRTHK
Target,log2 fold change (erlotinib),log2 fold change [1],log2 fold change [2],log2 fold change [3],log2 fold change [4],log2 fold change [5],log2 fold change [6],log2 fold change [7],log2 fold change [8],log2 fold change (IRAK-1-4 Inhibitor I),log2 fold change (ibrutinib),log2 fold change [9],log2 fold change (ralimetinib),log2 fold change [10],log2 fold change [11],log2 fold change [12],log2 fold change [13],log2 fold change [14],log2 fold change [15],log2 fold change [16]
ATXN2 (UniProt F8WB05),0.073,-0.082,0.09,-0.191,-0.063,-0.011,-0.083,-0.036,0.055,-0.157,-0.538,-0.104,0,0.033,0.037,0.006,0.119,-0.044,0.048,–
BBS7 (UniProt Q8IWZ6),-0.095,0.146,-0.014,-0.034,–,0.057,-0.098,-0.068,0.082,0.022,–,–,0.047,0.015,-0.021,0.182,0.181,-0.013,–,0.077
CHD3 isoform 3 (UniProt Q12873),0.003,-0.022,-0.025,-0.01,0.003,0.002,-0.017,-0.058,0.005,-0.032,-0.003,0.021,-0.01,-0.021,-0.001,-0.018,0,-0.013,0.007,0.019
ATG4A (UniProt Q8WYN0),0.031,-0.087,-0.055,-0.01,0.007,0.01,-0.023,-0.015,0.038,-0.001,0.032,-0.006,0.011,-0.051,-0.055,-0.004,0.053,0.021,-0.014,-0.006
BCR (UniProt P11274),-0.006,0.037,0.047,0.012,-0.01,0.004,-0.052,-0.025,-0.011,-0.041,-0.026,0.037,0.025,-0.025,0.014,-0.032,0.025,0,0.017,-0.001
CDK5 (UniProt Q00535),-0.018,-0.065,0.126,-0.041,-0.023,0.01,–,0.367,0.004,0.033,0.015,0.53 (active),0.004,-0.023,-0.032,-0.006,-0.052,0.023,-0.058,-0.034
CD80 (UniProt P33681),-0.139,0.041,0.063,-0.013,–,-0.087,-0.02,0.058,-0.029,0.096,–,0.034,0.207,-0.051,-0.136,-0.084,0.043,-0.119,0.014,0.106
CDCA8 (UniProt Q53HL2),0.112,0.054,0.009,-0.071,-0.12,–,-0.246,-0.01,-0.054,–,0.047,–,–,–,-0.082,0.011,–,–,–,0.038
CDKN1B (UniProt P46527),-0.079,-0.067,0.011,0.012,0.026,-0.038,0.03,0.045,0.003,-0.086,0.141,0.013,0.037,0.069,-0.037,-0.053,-0.325,-0.019,0.017,–
CEBPZOS (UniProt A8MTT3),-0.038,0.013,0.004,0.003,–,-0.014,0.006,-0.011,0.005,-0.015,–,0.02,0.035,0.022,-0.047,0.04,0.112,-0.032,0.012,-0.054
CDK8 (UniProt P49336),-0.012,-0.059,0.028,-0.128,0.068,0.004,0.128,–,–,0.029,0.006,0.097,-0.041,-0.011,-0.073,0.095,0.088,0.016,0.16,-0.058
CEP41 (UniProt Q9BYV8),-0.068,-0.125,0.006,-0.007,0.016,–,0.019,-0.035,0.03,–,0.014,0.045,–,–,0.021,0.095,0.011,–,-0.031,-0.025
BCORL1 isoform 3 (UniProt Q5H9F3),0.002,-0.015,0.15,-0.117,–,0.004,-0.115,-0.114,-0.005,–,–,–,-0.07,0.075,0.074,0.001,-0.321,-0.01,–,–
C5orf51 (UniProt A6NDU8),0.024,0.004,-0.008,-0.026,0.04,0.007,-0.038,-0.027,0.055,-0.025,0.052,-0.008,0.001,-0.027,0.014,0.004,0.042,0.042,-0.001,-0.005
CCPG1 isoform 5 (UniProt Q9ULG6),-0.014,0.08,0.082,0.017,0.024,0.067,-0.119,0.019,0.053,-0.03,0.021,-0.014,0.08,0.013,0.014,-0.058,-0.026,-0.029,-0.102,-0.004
AVEN (UniProt Q9NQS1),0.111,0.077,-0.205,-0.079,0.183,0.06,0.055,-0.023,-0.013,-0.096,-0.03,–,-0.061,-0.079,0.055,0.027,0.1,-0.08,–,0.009
CANX isoform 2 (UniProt P27824),0.007,-0.027,0.048,0.004,0,-0.007,-0.042,0,0.013,0.003,-0.046,-0.009,-0.029,0.003,0.007,-0.004,0.011,0.029,-0.025,0.001
C18orf25 isoform 2 (UniProt Q96B23),0.031,0.098,-0.059,-0.002,0.185,0.055,-0.011,-0.01,-0.063,0.003,0.126,0.1,-0.065,-0.027,-0.013,0.015,–,-0.017,-0.076,-0.088
